This passage reports growth results from the supplement of paper PMC12494721.

Structures can show the parent of a compound that is named as a salt.

One assay concerns Klebsiella aerogenes DSM 30053. Kind of assay: growth (OD595) fold change vs plate DMSO controls (fold change (ratio)); higher = more growth. The note with it: incubation time: 27 h, anaerobic, 37 °C. A digest of the protocol:
(§1)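 The reported measure is growth: the fold change against the median of DMSO controls on the plate. Absorbance at 595 nm from anaerobic 96-well mGAM cultures grown for 27 h at 37 °C was blank-subtracted, corrected for background with 20 µM compound solutions in water, and converted to OD with a calibration factor of 5. Fold changes above 1.5 appear as NA, and values are the mean of 2 biological replicates.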
As for `CC(C)(CO)[C@@H](O)C(=O)NCCC(=O)NCCSSCCNC(=O)CCNC(=O)[C@H](O)C(C)(C)CO` [D-Pantethine] (20 µM), the growth stood at 1.02.

Turning to `CC(=O)SCC(Cc1ccccc1)C(=O)NCC(=O)OCc1ccccc1` (stereo not given) [Racecadotril] (20 µM), the growth came out at 0.986. On the same count and under the same terms, then `O=C(CCCN1CCN(c2ccccn2)CC1)c1ccc(F)cc1` [Azaperone] (20 µM), with 0.974; and `C[C@H](NCc1ccc(OCc2cccc(F)c2)cc1)C(N)=O` [Safinamide] (20 µM), with 1.

As to `CCCC(=O)N1CCCN(c2nc(N)c3cc(OC)c(OC)cc3n2)CC1` [Bunazosin hydrochloride] (20 µM), the growth was determined as 1. Still for that read-out and setting: then `Cc1ccc2c(c1)c1c3n2CCNC3CCC1` (stereo not given) [Pirlindole mesylate] (20 µM), with 0.98. With `CC(C)(C)NC(=O)[C@@H]1CN(Cc2cccnc2)CCN1C[C@@H](O)C[C@@H](Cc1ccccc1)C(=O)N[C@H]1c2ccccc2C[C@H]1O` [Indinavir sulfate] (20 µM), the growth is 1.04.

As to `COc1cc(Nc2c(C#N)cnc3cc(OCCCN4CCN(C)CC4)c(OC)cc23)c(Cl)cc1Cl` [Bosutinib] (20 µM), the growth was 1.05.

On to `O=C1[C@H](CC[C@H](O)c2ccc(F)cc2)[C@@H](c2ccc(O)cc2)N1c1ccc(F)cc1` [Ezetimibe] (20 µM), for which the growth is 1.02.

The subject of the next assay is Ruminococcus gnavus DSM 108212. The description is as above. The note with it: incubation time: 27 h, anaerobic, 37 °C. A digest of the protocol: as §1
Turning to `CC#C[C@]1(O)CC[C@H]2[C@@H]3CCC4=CC(=O)CCC4=C3[C@@H](c3ccc(N(C)C)cc3)C[C@@]21C` [Mifepristone] (20 µM), the growth was 1.09. With `C[C@]12CC[C@@H]3c4ccc(O)cc4CC[C@H]3[C@@H]1CCC2=O` [Estrone] (20 µM), the growth is 1.01. In the case of `O=C(O)c1cccnc1Nc1cccc(C(F)(F)F)c1` [Niflumic acid] (20 µM), the growth turned out to be 1.32. Still for that read-out and setting: the same measure for `OCCN1CCN(CCCN2c3ccccc3C=Cc3ccccc32)CC1` [Opipramol dihydrochloride] (20 µM): 0.902. For the molecule `COCC1=C(C(=O)OC(C)OC(=O)OC(C)C)N2C(=O)[C@@H](NC(=O)/C(=N\OC)c3csc(N)n3)[C@H]2SC1` (stereo not given in full) [Cefpodoxime proxetil] (20 µM), the growth was 1.18. The same measure, in the same setting: the same measure for `CN(CCOc1ccc(CC2SC(=O)NC2=O)cc1)c1ccccn1` (stereo not given) [Rosiglitazone hydrochloride] (20 µM): 1.05. The same measure, in the same setting: the same measure for `CC(C(=O)O)c1ccc(-c2ccccc2)c(F)c1` (stereo not given) [Flurbiprofen] (20 µM): 1.02.

Regarding `CCCCc1oc2ccc(NS(C)(=O)=O)cc2c1C(=O)c1ccc(OCCCN(CCCC)CCCC)cc1` [Dronedarone hydrochloride] (20 µM), the growth was found to be 0.895. Same read-out and setting: the same measure for `O=C(COc1ccc(Cl)cc1)N1CCN(Cc2ccc3c(c2)OCO3)CC1` [Fipexide hydrochloride] (20 µM): 0.87; for `CCCCCCCCCCCCCCCC[N+](C)(C)CCN(Cc1ccc(OC)cc1)c1ncccn1` [Thonzonium bromide] (20 µM): 1.

Regarding `C#C[C@]1(O)CC[C@H]2[C@@H]3CCc4cc(OC)ccc4[C@H]3CC[C@@]21C` [Mestranol] (20 µM), the growth was found to be 1.14. Consider `OC(CCN1CCCCC1)(c1ccccc1)C1CCCCC1` (stereo not given) [Trihexyphenidyl-D,L hydrochloride] (20 µM), for which the growth is 0.865. The same measure, in the same setting: then `O=C(Cn1cnnn1)N[C@@H]1C(=O)N2C(C(=O)O)=C(CSc3nncs3)CS[C@H]12` [Ceftezole] (20 µM), with 0.188. Still for that read-out and setting: then `CCOc1ccc(NC(N)=O)cc1` [(4-Ethoxyphenyl)urea] (50 µM), with 1.09; and `NC(=O)c1ncn([C@@H]2O[C@H](CO)[C@@H](O)[C@H]2O)n1` [Ribavirin] (20 µM), with 0.942.

In the case of `CC1(C)S[C@@H]2[C@H](NC(=O)C(C(=O)O)c3ccccc3)C(=O)N2[C@H]1C(=O)O` (stereo not given in full) [Carbenicillin disodium salt] (20 µM), the growth is 0.00334.

As for `O=C(c1ccccc1)c1ccc2n1CCC2C(=O)O` (stereo not given) [Ketorolac tromethamine] (20 µM), the growth turned out to be 0.993.

In the case of `CN(C(=O)CN(CCO)CC(=O)N(C)C(C)(C)Cc1ccccc1)C(C)(C)Cc1ccccc1` [Oxethazaine] (20 µM), the growth was determined as 0.384. Still for that read-out and setting: the same measure for `CCOC(=O)[C@H](CCc1ccccc1)N[C@@H](C)C(=O)N1Cc2ccccc2C[C@H]1C(=O)O` [Quinapril hydrochloride] (20 µM): 0.99. The same measure, in the same setting: then `CC[N+]1(CC)CCC(=C(c2ccccc2)c2ccccc2)C1C` (stereo not given) [Prifinium Bromide] (20 µM), with 0.925; and `O=P(O)(O)C(Cl)(Cl)P(=O)(O)O` [Clodronate disodium] (20 µM), with 1.09.
